CCT chaperon mod: modulators of cytosolic chaperonin (CCT/TRiC) activity. purified chaperonin ATPase assay, HTRF ADP detection, 30 min. activity change, % (concentration not given with the values), hits read low. actives 0.3% (n = 360,000). AID 651819; in the data active means activity change below about -30%
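TRiC (40 or 20 nM final, by batch activity) in 30 mM Tris pH 7.4, 100 mM KCl, 5 mM MgCl2, 1 mM DTT was treated with compound at 76 uM single dose, then 10 uM ATP, 30 min at 37 °C. ADP was read by HTRF Transcreener.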
VDR inhibitor: vitamin D3 receptor (human) inhibition | P11473 | VDR-SRC2-3 peptide fluorescence polarization, 2 h | Potency, µM, for the others: max response, negative = inhibition, hits mostly inhibitors | actives 0.93% (n = 400,000); further: potency means the concentration at half of the fitted maximal effect
Target sequence (P11473 whole entry, looked up): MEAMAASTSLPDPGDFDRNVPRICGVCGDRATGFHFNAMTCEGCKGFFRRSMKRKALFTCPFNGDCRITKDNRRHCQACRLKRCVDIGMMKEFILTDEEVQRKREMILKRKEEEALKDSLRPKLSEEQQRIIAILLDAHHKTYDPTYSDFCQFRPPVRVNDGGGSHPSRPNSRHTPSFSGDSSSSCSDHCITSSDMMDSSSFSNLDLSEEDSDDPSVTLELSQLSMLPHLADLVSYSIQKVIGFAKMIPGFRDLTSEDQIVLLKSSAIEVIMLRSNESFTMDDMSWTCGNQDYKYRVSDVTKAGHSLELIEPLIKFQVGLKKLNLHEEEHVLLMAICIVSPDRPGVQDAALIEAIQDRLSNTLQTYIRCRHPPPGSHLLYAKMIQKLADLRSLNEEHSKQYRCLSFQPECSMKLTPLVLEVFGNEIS
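FP read-out; VDR + SRC2-3 coactivator peptide; 23 nl compound by pintool; 2 h RT incubation; reagents held at 4 deg C, protected from light.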
G9a inh: G9a (human) methyltransferase inhibition; Q96KQ7; G9a H3K9 monomethylation, AlphaScreen, 2 h; Potency, µM (doses to about 102 µM), without a hit: at the highest dose activity, negative = inhibition, actives largely listed as inhibitors; actives 8.8% (n = 350,000); AID 504332; further: potency means the concentration at half of the fitted maximal effect; nearly all actives have a fitted effect of over 75% in size
Target sequence (Q96KQ7 913-1193 limits assumed): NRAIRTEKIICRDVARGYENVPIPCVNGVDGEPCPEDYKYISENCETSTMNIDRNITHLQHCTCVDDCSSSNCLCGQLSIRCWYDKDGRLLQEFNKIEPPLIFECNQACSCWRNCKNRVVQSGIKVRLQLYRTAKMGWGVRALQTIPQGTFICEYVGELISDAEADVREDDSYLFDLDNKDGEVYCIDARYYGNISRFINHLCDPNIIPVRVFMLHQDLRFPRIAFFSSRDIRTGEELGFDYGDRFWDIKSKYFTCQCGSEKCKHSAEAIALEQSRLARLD
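Chemiluminescent proximity detection of H3K9 monomethylation, read after 10 min bead incubation in the dark. Reaction: 20 nM G9a, 500 nM biotin-H3K9 peptide, 20 uM SAM cofactor, 2 h, room temperature, following 15 min enzyme-compound preincubation.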
MmCpn inh: M. maripaludis TRiC chaperonin inhibition | purified Mm-Cpn ATPase, ADP Transcreener TR-FRET | Potency, µM (highest dose often 76.9 µM), for the others: top-dose activity, negative = inhibition, most hits filed as inhibitors | actives 0.031% (n = 330,000); further: potency means the concentration at half of the fitted maximal effect; nearly all actives have a fitted effect of over 80% in size
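Purified archaeal chaperonin (25 nM final) was preincubated with compound for 10 min at 37°C, then ATP (10 uM final) was added for 30 min at 37°C in Tris pH 7.4/KCl/MgCl2/DTT buffer. ADP was quantified by HTRF Transcreener TR-FRET.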
Sfp inh: inhibitors of Bacillus subtilis Sfp phosphopantetheinyl transferase | Biochemical Sfp PPTase activity, qHTS | Potency, µM, for inactives: largest response in the series, negative = inhibition, actives largely listed as inhibitors | actives 3.5% (n = 310,000) | AID 1490;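 further: the enzyme is Sfp with the accession as filed and its product quenches rhodamine fluorescence; potency means the concentration at half of the fitted maximal effect; 0% = enzyme reaction without inhibitor and -100% = no enzyme wells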
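After 15 min at room temperature with compound, 15 nM Sfp received 5 uM rhodamine-CoA plus 12.5 uM BHQ-2-ybbR (50 mM Hepes pH 7.6, 10 mM MgCl2). Rate came from the fluorescence difference over 30 min, ex 525/em 598 nm.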
PLK1 PBD block: inhibitors of human PLK1 polo-box domain binding | Plk1 PBD binding of FITC phosphopeptide, fluorescence polarization | Potency, µM, for inactives: max response, negative = inhibition, hits mostly inhibitors | actives 2.8% (n = 360,000); further: potency means the concentration at half of the fitted maximal effect; series mostly up to about 57 µM; nearly all actives have a fitted effect of over 65% in size
Active calls of the source: *; ? = inconclusive; · = not tested or not shown; ! = a repeat was not active; [ ] = dose if it differs, or a comment. An excerpt weighted towards active compounds, which were near 10% of everything screened. Unless noted, the call rests on the fitted dose curve; in most records, active means well fitted curve in the direction sought with a large enough effect; inconclusive means small, poorly fitted or top-dose-only effect, or another doubt; inactive means no such curve, though single readings can be large; an effect the other way counts as inactive or inconclusive. Unless noted, on the % scale 0 is the no-effect control and ±100 the full control effect.

SMILES | CCT chaperon mod | VDR inhibitor | G9a inh | MmCpn inh | Sfp inh | PLK1 PBD block
CC1CCc2c(sc3ncnc(SCC(=O)c4ccccc4)c23)C1 (stereo not given) | 0 | 1% | 18%[59 µM] | -10% | -1% | 13µM*
COc1ccc(CCNC(=O)C2CCN(C(=O)c3ccc(Br)cc3)CC2)cc1 | 1 | ? | -5%[0.501 µM] | 1% | 23% | 27µM*
Cc1ccc(Cl)cc1NC(=O)c1oc2c(c1C)-c1[nH]ncc1CC2 | · | 5% | -6%[59 µM] | · | · | ·
Cc1ccc(OCC(=O)N2CC3(C)CC2CC(C)(C)C3)cc1 (stereo not given) | 1 | 0% | -12%[59 µM] | 0% | 5% | -2%
Cc1ccc(NC(=O)Nc2cccc([N+](=O)[O-])c2)cc1F | -2 | 10% | -5% | 2% | 79µM* | -12%
O=C(CSc1nnc(SCc2cccc3ccccc23)s1)c1ccc2c(c1)OCO2 | -27 | -22% | ? | 45µM* | 17% | -25%
COCCNC(=O)CSc1cn(CC(=O)N2CCCCCC2)c2ccccc12 | · | 4% | 5%[59 µM] | · | · | ·
Cc1cc(C)nc(Nc2cccc3ccccc23)n1 | -1 | -6% | · | -5% | -3% | -9%
Nc1sc2c(c1C(=O)NCCc1ccccc1)CCC2 | -2 | ? | · | -4% | ? | ?
COc1ccc(NC(=O)c2c(NC(=O)Cc3ccccc3)sc3c2CCCC3)cc1 | · | -17% | 17%[59 µM] | · | · | ·
CCOc1cc(C(=O)Nc2cc3c(cc2N2CCCC2)n(C)c(=O)c(=O)n3C)cc(OCC)c1OCC | · | 3% | 10µM* | · | · | ·
Cc1cccc(-c2nnc3n(CCc4ccccc4)c(=O)c4ccccc4n23)c1 | · | 8% | -28%[59 µM] | · | · | ·
CC(=O)OC[C@@H]1O[C@H](CCO/N=C(\C)CCN2CCCCc3nc(C)c(C)cc32)C=C[C@@H]1OC(C)=O | · | · | · | · | 4% | ·
COc1ccc(OCCOCCOc2ccc(C)cc2[N+](=O)[O-])cc1 | -6 | ? | 19%[59 µM] | 1% | 6% | -8%
CCOC(=O)c1ccccc1NC(=O)Cn1c(=O)n(CCCC(=O)NCc2ccc3c(c2)OCO3)c(=O)c2ccccc21 | · | -5% | -21%[59 µM] | · | · | ·
CN(C)CC1CCC/C(=C\c2ccc(OC(=O)/C=C/c3ccccc3)cc2)C1=O (stereo not given) | 1 | 79µM* | · | · | · | ?
CCOc1cc(/C=C2\C(=O)N(c3ccc(C(N)=O)cc3)N=C2C)ccc1OC(=O)c1cccs1 | -1 | 50µM* | 45µM* | -2% | 56µM* | ?
Cc1ccc(CNC(=O)C2CCCN(c3nnc(-n4c(C)ccc4C)s3)C2)cc1 (stereo not given) | · | 17% | -11%[59 µM] | · | · | ·
CCCC(=O)Nc1ccccc1NC(=O)c1ccc(OCC)cc1 | -1 | 6% | 7% | 3% | 24% | -7%
C=CCN=C1N[C@@H](c2ccccc2)C(C(=O)OC)=C(C)N1CC | -2 | -1% | 40µM*! | 2% | 12% | -11%
O=[N+]([O-])c1ccc(/C=N/Nc2ccnc3cc(Cl)ccc23)o1 | 0 | 10% | 40µM* | -1% | -19% | -2%
COc1ccccc1-c1nnc(NC(=O)C2=COCCO2)o1 | -2 | -8% | ? | 3% | 12% | 2%
CCCCNC(=S)Nc1ccc(Oc2ccccc2)cc1 | -1 | -5% | 28%[59 µM] | -2% | 50µM* | ?
CC(=O)Nc1cccc(/C(C)=N/Nc2ccc(S(=O)(=O)Nc3ccccc3C(=O)O)cc2[N+](=O)[O-])c1 | -2 | ? | · | · | · | 24µM*
Cc1ccc(C(=O)CSc2nnc(-c3ccncc3)n2C)cc1 | -3 | -11% | 1%[59 µM] | -1% | 15% | -27%
SMILES | CCT chaperon mod | VDR inhibitor | G9a inh | MmCpn inh | Sfp inh | PLK1 PBD block
Cc1ccc(C(=O)CSc2nc(C(C)C)nc3ccccc23)cc1 | 0 | -3% | 31% | -7% | 40µM* | -3%
O=C(CCCl)Nc1cccc2cccnc12 | · | -9% | · | · | · | ·
COc1ccc(C(=O)NCc2nc(-c3cccc(C)c3)no2)cc1OC | · | -1% | -30%[59 µM] | · | · | ·
COc1ccccc1CN(Cc1cc2cc3c(cc2[nH]c1=O)OCCO3)Cc1nnnn1Cc1ccco1 | 3 | ? | ? | -7% | 13µM* | ?
CCOC(=O)c1ccc(OC(=O)c2cn(-c3cccc(OC)c3)c(=O)c3ccccc23)cc1 | · | -1% | 0%[59 µM] | · | · | ·
O=C(O)CCc1ccc(-c2ccc(F)cc2)n1CC(=O)O | -2 | -8% | 45µM* | -3% | ? | -17%
Cc1ccc(C(=O)COC(=O)c2ccc3c(c2)C(=O)N(c2cccc4ncccc24)C3=O)cc1 | 0 | 19% | 9%[59 µM] | 0% | 79µM* | -2%
Cc1cccc([N+](=O)[O-])c1NC(=O)COC(=O)C1CC2CCCC(C1)C2=O (stereo not given) | -2 | 20% | 5%[59 µM] | 0% | · | -4%
O=C(O)c1cccc2[nH]c(C(F)(F)F)nc12 | 1 | -11% | 40µM* | ? | -11% | 6%
Cc1ccc(-c2nn(-c3ccccc3)cc2CSC(=N)N)cc1 | -59* | 4% | 8%[12.7 µM] | 0% | -21% | -7%
CNC(=O)/C(=C\c1ccco1)NC(=O)c1ccco1 | -2 | -13% | -16% | 0% | 11% | -11%
COC(=O)C1=C(C)N(Cc2ccccc2)C(=NCc2cccc(C(F)(F)F)c2)N[C@H]1c1cccc(F)c1 | -3 | -3% | -8%[12.7 µM] | 0% | 56µM* | -15%
CCN(CC)S(=O)(=O)c1ccc(C(=O)NCc2n[nH]c(=S)n2-c2ccccc2OC)cc1 | -1 | -3% | 3.5µM* | -1% | -22% | -7%
COc1ccc(C2CC(=O)c3cnc(N4CCN(Cc5ccccc5)CC4)nc3C2)cc1 (stereo not given) | -1 | -27% | ? | 0% | -22% | 21µM*
COC(=O)c1ccccc1NC(=O)CSc1nc(-c2ccccc2)cc(C(F)(F)F)n1 | · | -5% | 35%[59 µM] | · | · | ·
Cc1cc2c(nc1C)CCCN2C[C@H](O)CN1CCCc2nc(-c3ccc(Br)cc3)ccc21 | · | · | · | · | 16% | ·
CCOc1ccc(CC(=O)OCN2C(=O)c3ccccc3C2=O)cc1 | 1 | 3% | 40µM* | 0% | 89µM* | ?
COc1ccc(N2CCN(c3ccnc4cc(Cl)ccc34)CC2)cc1 | -2 | -8% | 32µM* | 5% | 56µM* | -1%
Cn1cc(CN2CCC(n3nccc3NC(=O)c3ccccc3Cl)CC2)cn1 | -3 | -10% | 5% | 2% | 9% | -3%
Clc1ccc(C2Nc3cccc4cccc(c34)N2)c(Cl)c1 | -1 | -3% | · | · | · | 0%
COc1ccc(N2CCN(CC(O)COc3c(OC)cccc3OC)CC2)cc1 (stereo not given) | 1 | 1% | 35µM* | 2% | -2% | 5%
N=c1n(CC(=O)c2ccc([N+](=O)[O-])cc2)c2ccccc2n1Cc1ccccc1 | -2 | -22% | 45µM* | -1% | ? | -1%
NS(=O)(=O)c1ccc(CCNCc2cc(Br)ccc2OCc2ccccc2F)cc1 | 0 | 9% | -45% | 3% | 50µM* | -25%
O=C(OCC1OC(n2cc(Br)c(=O)[nH]c2=O)C(Br)C1O)c1ccccc1 (stereo not given) | 0 | -19% | -12% | 0% | 10% | 1%
